# Results: PubChem BioAssay (NCATS)
# Results filed as inconclusive are left out. A call without a number means that no potency is given here. Active and inactive are the calls of the source. Calls follow the shape of the dose curve; as a rule, active = well fitted curve in the direction sought with a large enough effect; inconclusive = small, poorly fitted or top-dose-only effect, or another doubt; inactive = no such curve, though single readings can be large; an effect the other way counts as inactive or inconclusive.
# Assay: Cell Viability - Mesenchymal (AID 546);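 also: cells exposed to compound for 40 hours before reading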
# Conditions: mesenchymal cells viability, qHTS; series mostly up to 91.7 µM
# Procedure, shortened: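 In this qHTS cytotoxicity format, glomerulus-derived human mesenchymal kidney cells received compound for 40 hr, then luciferase-based ATP quantitation. Concentration-response data were fitted with the Hill equation.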
row,Structure (SMILES),Potency
1,Nc1ccccc1S(=O)(=O)O,inactive
2,c1ccsc1,inactive
3,FC(F)(F)c1ccccc1Cl,inactive
4,O=C1NC(=O)c2cc([N+](=O)[O-])ccc21,inactive
5,Cc1c(C(=O)O)cccc1[N+](=O)[O-],inactive
6,C[C@@H]1O[C@@H](O[C@@H]2[C@@H](O)[C@H](OCCc3ccc(O)c(O)c3)O[C@H](CO[C@@H]3O[C@H](CO)[C@@H](O)[C@H](O)[C@H]3O)[C@H]2OC(=O)/C=C/c2ccc(O)c(O)c2)[C@H](O)[C@H](O)[C@H]1O,inactive
7,O=Cc1ccc(C(=O)O)cc1,inactive
8,NC(=O)CCCCC(N)=O,inactive
9,CCc1ccccc1,inactive
10,CCNc1ccccc1,inactive
11,C=Cc1ccc(C=C)cc1,inactive
12,Cc1ccccc1C(N)=O,inactive
13,CCCCC(=O)N(C)C,inactive
14,CC#N,inactive
15,CC(=O)CCc1ccccc1,inactive
16,C=C(C)C1CC=C(C)C(OC(C)=O)C1 (stereo not given),inactive
17,Nc1cccc2c(=O)[nH][nH]c(=O)c12,inactive
18,CC(=O)c1cc(C)oc1C,inactive
19,C=CCOC(=O)COCCC(C)C,inactive
20,C=CCOC(=O)CCCCCCCC,inactive

row,Structure (SMILES),Potency
1,NC(=S)NNC(N)=S,inactive
2,CSCCC=O,inactive
3,CCC(C)O (stereo not given),inactive
4,CCCC(C)CO (stereo not given),inactive
5,CCC(=O)/C=C/C1C(C)=CCCC1(C)C (stereo not given),inactive
6,C=CCCCCCC,inactive
7,CC(C)=CCl,inactive
8,Nc1ccc([N+](=O)[O-])c(N)c1,inactive
9,CC(=O)Nc1ccccc1C,inactive
10,CCCCCCCCN,inactive
11,CC(CCl)OC(C)CCl (stereo not given),inactive
12,O=[N+]([O-])c1ccccc1CCO,inactive
13,Cc1cc(C)cc(O)c1,inactive
14,Cc1ccc(C#N)cc1,inactive
15,[O-]/[N+](=N\O)c1ccccc1,inactive
16,CC(=O)Nc1cccc(N)c1,inactive
17,CCCCC(CC)CO (stereo not given),inactive
18,CC(=O)c1ccccc1[N+](=O)[O-],inactive
19,Nc1cc(Cl)c([N+](=O)[O-])cc1O,inactive
20,O=C(O[C@@H](C(=O)O)[C@@H](OC(=O)c1ccccc1)C(=O)O)c1ccccc1,inactive

# Assay: Cellular Toxicity (caspase-3) HepG2 (AID 654);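 also: cells exposed to compound for 16 hours before reading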
# Conditions: HepG2 caspase-3 activation, luminescence; series mostly up to 92.2 µM
# Procedure, shortened: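 Caspase 3/7 activation in HepG2 is measured as rising luminescence after a 16 hr treatment at 37 °C. Values are scaled between DMSO basal and 100 uM tamoxifen, and AC50 is fitted with the Hill equation.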
row,Structure (SMILES),Potency
1,Nc1ccccc1S(=O)(=O)O,inactive
2,c1ccsc1,inactive
3,FC(F)(F)c1ccccc1Cl,inactive
4,O=C1NC(=O)c2cc([N+](=O)[O-])ccc21,inactive
5,Cc1c(C(=O)O)cccc1[N+](=O)[O-],inactive
6,C[C@@H]1O[C@@H](O[C@@H]2[C@@H](O)[C@H](OCCc3ccc(O)c(O)c3)O[C@H](CO[C@@H]3O[C@H](CO)[C@@H](O)[C@H](O)[C@H]3O)[C@H]2OC(=O)/C=C/c2ccc(O)c(O)c2)[C@H](O)[C@H](O)[C@H]1O,inactive
7,O=Cc1ccc(C(=O)O)cc1,inactive
8,NC(=O)CCCCC(N)=O,inactive
9,CCc1ccccc1,inactive
10,CCNc1ccccc1,inactive
11,C=Cc1ccc(C=C)cc1,inactive
12,Cc1ccccc1C(N)=O,inactive
13,CCCCC(=O)N(C)C,inactive
14,CC#N,inactive
15,CC(=O)CCc1ccccc1,inactive
16,C=C(C)C1CC=C(C)C(OC(C)=O)C1 (stereo not given),inactive
17,Nc1cccc2c(=O)[nH][nH]c(=O)c12,inactive
18,CC(=O)c1cc(C)oc1C,inactive
19,C=CCOC(=O)COCCC(C)C,inactive
20,C=CCOC(=O)CCCCCCCC,inactive

row,Structure (SMILES),Potency
1,NC(=S)NNC(N)=S,inactive
2,CSCCC=O,inactive
3,CCC(C)O (stereo not given),inactive
4,CCCC(C)CO (stereo not given),inactive
5,CCC(=O)/C=C/C1C(C)=CCCC1(C)C (stereo not given),inactive
6,C=CCCCCCC,inactive
7,CC(C)=CCl,inactive
8,Nc1ccc([N+](=O)[O-])c(N)c1,inactive
9,CC(=O)Nc1ccccc1C,inactive
10,CCCCCCCCN,inactive
11,CC(CCl)OC(C)CCl (stereo not given),inactive
12,O=[N+]([O-])c1ccccc1CCO,inactive
13,Cc1cc(C)cc(O)c1,inactive
14,Cc1ccc(C#N)cc1,inactive
15,[O-]/[N+](=N\O)c1ccccc1,inactive
16,CC(=O)Nc1cccc(N)c1,inactive
17,CCCCC(CC)CO (stereo not given),inactive
18,CC(=O)c1ccccc1[N+](=O)[O-],inactive
19,Nc1cc(Cl)c([N+](=O)[O-])cc1O,inactive
20,O=C(O[C@@H](C(=O)O)[C@@H](OC(=O)c1ccccc1)C(=O)O)c1ccccc1,inactive
